In paper PMC7862700, “An all-to-all approach to the identification of sequence-specific readers for epigenetic DNA modifications on cytosine”:

Columns and labels:
Assay in all cases: DAPPL (digital affinity profiling via proximity ligation, sequencing); 10 mM Tris-HCl pH 7.5, 50 mM NaCl, 1 mM DTT, 4% glycerol, room temperature, 30 min; GST-TFs on glutathione beads, 16-mer random dsDNA library, 0.1% formaldehyde crosslink after washing; high values mean tight binding
Settings in all cases: protein: recombinant; tags: N-terminal GST; dsDNA, one strand shown
FLI1 = biological target: T1, FLI1 (Homo sapiens, UniProt Q01543 1-452)
T1 sequence: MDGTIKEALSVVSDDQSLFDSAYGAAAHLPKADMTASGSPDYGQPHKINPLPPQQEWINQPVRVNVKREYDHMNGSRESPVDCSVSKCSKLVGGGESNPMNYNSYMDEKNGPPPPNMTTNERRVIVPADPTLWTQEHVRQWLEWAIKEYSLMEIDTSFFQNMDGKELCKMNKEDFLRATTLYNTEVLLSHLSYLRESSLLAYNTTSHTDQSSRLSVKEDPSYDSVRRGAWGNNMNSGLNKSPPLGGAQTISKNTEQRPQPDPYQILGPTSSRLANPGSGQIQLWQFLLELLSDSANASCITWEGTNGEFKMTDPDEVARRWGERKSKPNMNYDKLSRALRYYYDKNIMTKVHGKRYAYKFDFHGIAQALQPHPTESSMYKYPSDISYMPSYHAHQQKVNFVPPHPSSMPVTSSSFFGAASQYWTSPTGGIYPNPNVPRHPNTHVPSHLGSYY
In short: (§1)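 Binding signal is given per hexamer as its read frequency for a factor divided by its frequency in the tag-only sample. GST-fused human transcription factors were expressed in yeast, captured on glutathione beads, barcoded with DNA and pooled with that sample, then incubated with 200 nmole of a 16-mer random double-stranded DNA library in Tris/NaCl/DTT/glycerol buffer for 30 min at room temperature. The pools were then washed, crosslinked, proximity-ligated, amplified by PCR and sequenced on an Illumina NextSeq500.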

ELK1 = biological target: T2, ELK1 (Homo sapiens, UniProt P19419 1-428)
T2 sequence: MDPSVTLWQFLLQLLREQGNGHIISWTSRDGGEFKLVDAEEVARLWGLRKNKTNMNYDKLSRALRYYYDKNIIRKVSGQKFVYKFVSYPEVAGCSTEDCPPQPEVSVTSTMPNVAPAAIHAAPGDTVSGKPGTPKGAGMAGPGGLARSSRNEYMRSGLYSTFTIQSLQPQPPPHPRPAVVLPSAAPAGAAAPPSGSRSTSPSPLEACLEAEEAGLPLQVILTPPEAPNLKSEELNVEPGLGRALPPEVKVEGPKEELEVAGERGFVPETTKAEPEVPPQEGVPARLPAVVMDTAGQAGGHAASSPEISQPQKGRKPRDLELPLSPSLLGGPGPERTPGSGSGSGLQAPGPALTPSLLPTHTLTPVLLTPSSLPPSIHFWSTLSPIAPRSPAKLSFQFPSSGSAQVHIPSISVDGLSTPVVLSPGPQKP
In short: as §1

GABPA = biological target: T3, GABPA (Homo sapiens, UniProt Q06546 1-454)
T3 sequence: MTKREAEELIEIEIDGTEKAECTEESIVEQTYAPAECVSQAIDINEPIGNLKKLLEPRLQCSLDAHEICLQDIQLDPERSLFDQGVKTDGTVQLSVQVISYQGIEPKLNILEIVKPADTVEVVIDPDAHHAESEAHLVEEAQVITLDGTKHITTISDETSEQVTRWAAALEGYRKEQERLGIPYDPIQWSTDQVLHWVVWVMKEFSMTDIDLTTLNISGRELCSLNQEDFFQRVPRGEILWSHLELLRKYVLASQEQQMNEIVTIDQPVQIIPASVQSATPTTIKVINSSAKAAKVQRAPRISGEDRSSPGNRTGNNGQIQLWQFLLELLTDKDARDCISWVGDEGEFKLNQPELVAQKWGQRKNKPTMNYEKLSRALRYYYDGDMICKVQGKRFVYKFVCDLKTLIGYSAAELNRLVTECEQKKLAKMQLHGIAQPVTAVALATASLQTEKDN
In short: as §1

ERG = biological target: T4, ERG (Homo sapiens, UniProt P11308 1-479)
T4 sequence: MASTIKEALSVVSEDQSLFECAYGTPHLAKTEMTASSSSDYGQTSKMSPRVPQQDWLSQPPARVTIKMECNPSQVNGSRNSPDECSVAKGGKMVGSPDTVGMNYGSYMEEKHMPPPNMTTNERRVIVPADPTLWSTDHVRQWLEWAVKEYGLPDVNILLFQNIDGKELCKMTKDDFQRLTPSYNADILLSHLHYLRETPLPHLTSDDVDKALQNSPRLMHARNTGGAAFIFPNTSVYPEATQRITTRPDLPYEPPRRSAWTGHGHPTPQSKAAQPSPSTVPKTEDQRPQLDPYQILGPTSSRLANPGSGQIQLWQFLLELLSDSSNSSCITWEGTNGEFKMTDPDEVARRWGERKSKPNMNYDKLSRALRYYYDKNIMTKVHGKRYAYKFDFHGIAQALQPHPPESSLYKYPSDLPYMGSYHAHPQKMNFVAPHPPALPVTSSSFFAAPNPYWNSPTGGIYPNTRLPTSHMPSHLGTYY
In short: as §1

ELF1 = ELF1 (Homo sapiens, UniProt P32519 1-619)
In short: as §1

EHF = biological target: T5, EHF (Homo sapiens, UniProt Q9NZC4 1-300)
T5 sequence: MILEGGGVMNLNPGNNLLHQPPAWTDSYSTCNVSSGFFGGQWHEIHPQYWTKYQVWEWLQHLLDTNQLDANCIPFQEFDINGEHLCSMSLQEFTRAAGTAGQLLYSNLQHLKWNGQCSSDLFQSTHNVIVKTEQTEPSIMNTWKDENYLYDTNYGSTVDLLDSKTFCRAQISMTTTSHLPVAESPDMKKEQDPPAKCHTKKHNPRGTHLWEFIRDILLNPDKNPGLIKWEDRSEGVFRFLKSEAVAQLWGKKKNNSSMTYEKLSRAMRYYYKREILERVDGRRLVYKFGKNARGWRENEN
In short: as §1

SPI1 = SPI1 (Homo sapiens, UniProt P17947 1-270)
In short: as §1

SPIB = SPIB (Homo sapiens, UniProt Q01892 1-262)
In short: as §1

ELK3 = biological target: T6, ELK3 (Homo sapiens, UniProt P41970 1-407)
T6 sequence: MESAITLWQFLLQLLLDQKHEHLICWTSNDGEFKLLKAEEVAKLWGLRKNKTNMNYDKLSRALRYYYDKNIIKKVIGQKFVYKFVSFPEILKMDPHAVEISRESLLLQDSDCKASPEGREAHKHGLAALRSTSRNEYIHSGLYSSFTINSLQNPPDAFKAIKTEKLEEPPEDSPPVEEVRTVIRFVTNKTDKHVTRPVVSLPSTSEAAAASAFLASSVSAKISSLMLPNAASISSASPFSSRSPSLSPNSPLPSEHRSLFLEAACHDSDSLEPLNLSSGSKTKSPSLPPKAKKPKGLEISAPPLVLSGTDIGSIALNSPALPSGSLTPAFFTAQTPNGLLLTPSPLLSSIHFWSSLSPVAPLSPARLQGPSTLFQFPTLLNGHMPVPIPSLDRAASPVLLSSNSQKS
In short: as §1

ELF1, sequence (P32519 whole entry): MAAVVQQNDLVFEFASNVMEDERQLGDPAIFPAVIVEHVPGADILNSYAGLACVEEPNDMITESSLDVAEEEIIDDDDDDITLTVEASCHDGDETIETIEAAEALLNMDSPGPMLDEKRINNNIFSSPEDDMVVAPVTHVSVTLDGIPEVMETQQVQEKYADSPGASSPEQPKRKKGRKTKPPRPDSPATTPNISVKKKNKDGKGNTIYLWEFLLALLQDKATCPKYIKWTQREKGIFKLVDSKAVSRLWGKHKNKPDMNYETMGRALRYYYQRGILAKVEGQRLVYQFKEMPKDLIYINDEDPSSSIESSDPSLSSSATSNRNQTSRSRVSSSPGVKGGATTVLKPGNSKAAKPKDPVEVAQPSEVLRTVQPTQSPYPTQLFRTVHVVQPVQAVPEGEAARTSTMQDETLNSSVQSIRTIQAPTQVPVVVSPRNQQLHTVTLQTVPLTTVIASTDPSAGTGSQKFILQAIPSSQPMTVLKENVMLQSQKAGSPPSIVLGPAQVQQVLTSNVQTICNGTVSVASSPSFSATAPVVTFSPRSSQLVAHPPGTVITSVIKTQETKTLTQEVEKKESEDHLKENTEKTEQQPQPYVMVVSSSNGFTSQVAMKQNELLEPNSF
SPIB, sequence (Q01892 whole entry): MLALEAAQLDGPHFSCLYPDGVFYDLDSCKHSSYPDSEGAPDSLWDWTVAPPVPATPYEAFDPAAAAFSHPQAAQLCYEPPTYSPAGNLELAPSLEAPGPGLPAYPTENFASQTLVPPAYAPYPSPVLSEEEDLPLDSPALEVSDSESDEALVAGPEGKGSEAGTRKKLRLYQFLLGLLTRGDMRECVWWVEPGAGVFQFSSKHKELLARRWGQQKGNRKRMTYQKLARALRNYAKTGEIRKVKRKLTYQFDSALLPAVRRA

In the case of CACGTA, the binding signal (FLI1) is reported as 1.1 fold enrichment (6-mer frequency, TF over GST control), the binding signal (ELK1) is reported as 1.18 fold enrichment (6-mer frequency, TF over GST control) and the binding signal (GABPA) is reported as 1.23 fold enrichment (6-mer frequency, TF over GST control). For the same sequence, the binding signal (ERG) was 1.1 fold enrichment (6-mer frequency, TF over GST control), the binding signal (ELF1) was 1.13 fold enrichment (6-mer frequency, TF over GST control) and the binding signal (EHF) was 1.11 fold enrichment (6-mer frequency, TF over GST control). The binding signal (SPI1) was 1.12 fold enrichment (6-mer frequency, TF over GST control), the binding signal (SPIB) was 1.17 fold enrichment (6-mer frequency, TF over GST control) and the binding signal (ELK3) was 1.12 fold enrichment (6-mer frequency, TF over GST control).
